This is a sample that favours compounds with a hit; in the whole collection about 19% have one here.
HT1080 IDH1KD tx – kills HT-1080 cells with IDH1 knockdown; HT-1080 IDH1 knockdown viability, ATP luminescence, 48 h; Potency, µM (series often up to 46.1 µM), for the others: at the highest dose activity, negative = toxicity, hits mostly cytotoxic; 2% of 360,000 active;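 further: potency means the concentration at half of the fitted maximal effect; 0% = DMSO wells and -100% = cell-free medium wells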
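Luminescent ATP read-out (CellTiter-Glo, 10 min at room temperature) after 48 h compound exposure at 37 °C gave viability of IDH1-knockdown HT-1080 cells. Activity was normalised to DMSO and cell-free wells, then fitted as concentration-response curves.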
IL1B secr inh – inflammasome signaling inhibition, IL-1 beta readout | THP-1 LPS/ATP IL-1B secretion, AlphaLISA, 16 h; active compounds read low | activity change, % at 57.5 µM | 4.7% of 360,000 active | AID 743279; in the data active means activity change below about -50%; inconclusive means mostly about -30% to -49%
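Secreted IL-1B measured by AlphaLISA bead assay after 16 h compound exposure of THP-1 cells; compounds (final up to 57.5 uM) added 1 h before LPS (250 ng/mL) and ATP (1.25 mM) stimulation; lower signal means less secretion.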
HT1080-NT tox – kills 2HG-producing HT-1080-NT fibrosarcoma cells | Potency, µM (top dose mostly 46.1 µM), inactives show at the top dose activity, negative = less viability, most hits filed as cytotoxic | 1.6% of 360,000 active | HT-1080-NT fibrosarcoma viability, CellTiter-Glo ATP luminescence, 48 h;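 further: NT is the 2HG producing partner of a matched IDH1 knockdown line; potency means the concentration at half of the fitted maximal effect; 0% = DMSO-treated cells and -100% = media-only wells without cells; nearly all actives have a fitted effect of over 55% in size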
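A 48-hour cytotoxicity screen used HT-1080-NT cells plated 2 hours before compound delivery. ATP-based CellTiter-Glo luminescence measured viability, normalized to DMSO and no-cell controls.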
TDP1 cell noCPT – qHTS for Inhibitors of human tyrosyl-DNA phosphodiesterase 1 (TDP1): qHTS in cells in absence of CPT; DT40 Tdp1-/- hTDP1 cells, no CPT, ATP luminescence, 48 h; Potency, µM (top dose mostly 46.2 µM), for the others: at the highest dose activity change, negative = growth inhibition, actives largely listed as inhibitors; 15% of 420,000 active; further: potency means the concentration at half of the fitted maximal effect; nearly all actives have a fitted effect of over 55% in size
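Camptothecin absent (DMSO only). Human TDP1-complemented DT40 knockout cells, 400 cells/well, 37 °C for minimum 48 hr; ATP measured via CellTiter-Glo, 30 min dark incubation, luminescence.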
DT40 TDP1 CPT – DT40-hTDP1 cell growth loss with CPT | chicken DT40 Tdp1-/-;hTDP1 cells + 20 nM CPT, ATP luminescence, 48 h | Potency, µM (top dose mostly 46.2 µM), for the others: at the highest dose activity change, negative = growth inhibition, actives largely listed as inhibitors | 12% of 420,000 active | AID 686979; further: potency means the concentration at half of the fitted maximal effect; nearly all actives have a fitted effect of over 55% in size
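Chicken DT40 Tdp1-/- cells complemented with human TDP1, 400 cells/well, exposed to compounds plus 20 nM camptothecin for at least 48 h at 37 C; viability read as ATP content by CellTiter-Glo luminescence.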
The depositor's hits bear a star; ? = inconclusive; . = no result shown; [ ] = another dose, or the depositor's remark. Unless noted, the call rests on the fitted dose curve; in most records, active means well fitted curve in the direction sought with a large enough effect; inconclusive means small, poorly fitted or top-dose-only effect, or another doubt; inactive means no such curve, though single readings can be large; an effect the other way counts as inactive or inconclusive. Unless noted, on the % scale 0 is the no-effect control and ±100 the full control effect.

SMILES	HT1080 IDH1KD tx	IL1B secr inh	HT1080-NT tox	TDP1 cell noCPT	DT40 TDP1 CPT
O=C(Cn1ncn2c(cc3cc(F)ccc32)c1=O)N1CCC2(CC1)OCCO2	9%	4	7%	13%	-7%
O=C(Nc1ccccc1)N(Cc1ccc2c(c1)OCO2)C1CCN(Cc2ccccc2)CC1	.	.	.	15µM*	?
COP(=S)(OC)Oc1ccc([N+](=O)[O-])cc1	.	.	.	2.9µM*	5.8µM*
O=C1NC[C@H](CCCCN2C[C@H](Cc3ccccc3)N(CC3CCCCC3)C(=O)C2=O)N(CCC2CCCCC2)C1=O	3%	-8	15%	?	?
COC(=O)c1ccc(CN2CCN(Cc3ccccc3)CC2)cc1	-4%	8	0%	-13%	-13%
C[C@]12CCC3C(CC[C@H]4C[C@H](N)CC[C@]34C)C1CC[C@H]2O (some centres not stated)	6%	-6	-5%	?	?
COc1ccccc1N1CCN(Cc2c[nH]c3ccccc23)CC1	?	.	?	5.8µM*	4.1µM*
C=Cn1c(P(=S)(N2CCOCC2)N2CCOCC2)cc2c1CCCC2	-2%	-5	-4%	?	-21%
COc1ccc(OCC(=O)N2CCN(Cc3c[nH]c4ccccc34)CC2)cc1	0%	-9	0%	3.7µM*	1.6µM*
CN1C(=O)/C(=C\c2ccc(Br)s2)C(=O)NC1=S	-12%	-99*	-16%	16µM*	?
O=c1[nH]c(=S)n(-c2ccccc2)c(O)c1C=NCCN1CCNCC1	1%	30	4%	19%	6%
COc1cccc(NP(=O)(Oc2ccccc2)Oc2ccccc2)c1	?	?	?	3.7µM*	5.2µM*
c1ccc2c(CN3CCOCC3)c[nH]c2c1	-8%	33	-4%	?	?
COc1ccc(NS(=O)(=O)c2cc(NC(=O)COc3ccccc3)ccc2N2CCOCC2)cc1	-3%	-18	3%	?	?
Cc1cccc(NC(=O)c2cc3c(=O)n4ccccc4nc3n2C)c1C	.	.	.	0.65µM*	0.92µM*
CN1C(=O)CCS(=O)(=O)[C@H]1c1ccc(Cl)cc1	.	.	.	2%	-7%
CCc1ccc(NP(=O)(Oc2ccccc2F)Oc2ccccc2F)cc1	23µM*	-102*	18µM*	?	?
CC/C(=C\C=C\[C@@H]1C=C[C@@H]2CCC[C@H]2[C@@H]1C(=O)c1ccc[nH]1)[C@@H]1O[C@@H]([C@@H](C)C(=O)O)CC[C@@H]1C	8.2µM*	0	10µM*	5.8µM*	7.3µM*
O=C(NC1CONC1=O)OCC(Cl)(Cl)Cl (configuration not stated)	1%	11	-2%	-4%	-1%
CCC(=NCc1ccco1)c1c(O)n(C)c(=O)n(C)c1=O	-3%	24	-21%	?	?
O=C(N[C@H]1N=C(c2ccccc2F)c2cccc3c2N(CC3)C1=O)c1cc2ccccc2[nH]1	.	.	.	-20%	3%
CC(C)N1C(=O)c2ccccc2NS1(=O)=O	.	.	.	-7%	6%
CC[C@H]1[C@@H]2C[C@H]3[C@@H]4N(C)c5ccccc5[C@]45C[C@@H](C2[C@H]5O)N3[C@@H]1O (some centres not stated)	.	.	.	-26%[21.1 µM]	?
COc1ccc(OC)c(NC(=O)N2C[C@H]3C[C@@H](C2)c2cccc(=O)n2C3)c1	2%	18	3%	-6%	23%
CCCCCN1C(=O)c2cc(OC)ccc2[C@@]2(C(=O)OCC)Cc3cc(Cl)ccc3[C@@H]12	4.1µM*	.	2.9µM*	2.9µM*	3.3µM*
Cc1cccc(/C(N)=N/OC(=O)N2CCOCC2)c1	11µM*	-18	?	18µM*	16µM*
O=C(Oc1ccccc1)N1CCC[C@@]2(CCN(Cc3nccs3)C2)C1	.	.	.	-25%	-2%
CC1=C(O)C(=O)[C@H]2O[C@@H]2C1=O	.	.	.	11µM*	7.5µM*

Screens (PubChem)
